Measured values taken from the supplement of paper PMC7724964.

T1: BTN1A1 285-479 SPRY (domain begin residue: 285, domain end residue: 479), Q13410
T1 chain: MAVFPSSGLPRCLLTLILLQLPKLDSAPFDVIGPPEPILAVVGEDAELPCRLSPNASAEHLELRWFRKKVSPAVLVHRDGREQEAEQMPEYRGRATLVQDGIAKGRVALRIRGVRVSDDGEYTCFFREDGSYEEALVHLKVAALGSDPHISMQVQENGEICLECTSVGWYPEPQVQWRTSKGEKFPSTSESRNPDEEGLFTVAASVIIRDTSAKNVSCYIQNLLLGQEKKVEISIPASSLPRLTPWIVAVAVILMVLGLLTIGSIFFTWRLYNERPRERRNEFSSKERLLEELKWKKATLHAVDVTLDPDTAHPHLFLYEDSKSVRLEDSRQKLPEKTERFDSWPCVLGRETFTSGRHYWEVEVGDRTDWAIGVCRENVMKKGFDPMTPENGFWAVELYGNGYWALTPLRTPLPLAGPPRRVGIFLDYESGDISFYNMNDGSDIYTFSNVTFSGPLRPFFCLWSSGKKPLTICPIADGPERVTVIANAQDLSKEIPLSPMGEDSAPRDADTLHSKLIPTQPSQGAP

T2: CD2BP2 256-341 GYF (domain begin residue: 256, domain end residue: 341), O95400
T2 chain: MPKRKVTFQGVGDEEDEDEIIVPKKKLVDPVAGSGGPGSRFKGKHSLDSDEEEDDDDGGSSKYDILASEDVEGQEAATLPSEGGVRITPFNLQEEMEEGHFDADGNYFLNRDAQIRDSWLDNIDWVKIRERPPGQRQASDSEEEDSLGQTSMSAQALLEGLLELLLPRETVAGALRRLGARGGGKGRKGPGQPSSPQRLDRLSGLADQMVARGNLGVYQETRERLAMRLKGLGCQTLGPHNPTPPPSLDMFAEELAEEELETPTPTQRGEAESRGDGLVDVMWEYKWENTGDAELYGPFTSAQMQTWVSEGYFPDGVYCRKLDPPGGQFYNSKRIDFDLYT


Target: T1, BTN1A1 285-479 SPRY (domain begin …
Test: phage ELISA signal ratio (GST-PRM binding over GST background); higher = stronger binding of peptide-phage to the PRM
Description: (§1)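 Phage-displayed random hexadecapeptides (Cys-free, flanked by invariant Gly linkers, fused to the M13 P8 major coat protein) were selected over 5 rounds against GST-fused human PRM domains. Individual clones from rounds 4-5 were tested by phage ELISA, and positive clones binding the target but not GST were sequenced. Values are the ELISA signal ratio of target over background (GST); the background signal is given separately.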

| Binder | phage ELISA signal ratio |
| --- | --- |
| GGIDWQGVYMKHFEMT | 20.6 |
| PKTGEPWHPWIPHWLA | 8.34 |
| WHPMDWMEHFQMMPDT | 5.73 |

Target: CKS1B 1-79 CKS (domain begin residue: 1, domain end residue: 79), P61024
Test: as above
Description: as §1

CKS1B 1-79 CKS (domain begin residue: 1, domain end residue: 79), P61024, sequence (P61024 whole entry): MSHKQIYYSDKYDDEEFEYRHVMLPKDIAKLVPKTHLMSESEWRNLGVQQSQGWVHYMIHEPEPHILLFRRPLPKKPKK

| Binder | phage ELISA signal ratio |
| --- | --- |
| MTWTATWYASDPYMEV | 28.8 |
| MDSWHYDMIPGEWLRV | 34.3 |
| LNWWTYEELQDLEQFT | 22.8 |

Target: CBX3 109-173 Chromo_shadow (domain begin residue: 109, domain end residue: 173), Q13185
Test: as above
Description: as §1

CBX3 109-173 Chromo_shadow (domain begin residue: 109, domain end residue: 173), Q13185, sequence (Q13185 whole entry): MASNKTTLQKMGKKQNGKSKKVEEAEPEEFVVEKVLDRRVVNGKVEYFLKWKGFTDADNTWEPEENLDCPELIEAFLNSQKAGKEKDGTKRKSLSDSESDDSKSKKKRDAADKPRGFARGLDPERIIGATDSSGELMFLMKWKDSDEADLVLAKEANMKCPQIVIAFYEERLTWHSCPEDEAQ

| Binder | phage ELISA signal ratio |
| --- | --- |
| HWIDSWEGFRARVIPS | 12.6 |

Target: T2, CD2BP2 256-341 GYF (domain begin …
Test: as above
Description: as §1

| Binder | phage ELISA signal ratio |
| --- | --- |
| MEEPPGYRLNMYAMSY | 17.5 |

Target: CBX5 109-173 Chromo_shadow (domain begin residue: 109, domain end residue: 173), P45973
Test: as above
Description: as §1

CBX5 109-173 Chromo_shadow (domain begin residue: 109, domain end residue: 173), P45973, sequence (P45973 whole entry): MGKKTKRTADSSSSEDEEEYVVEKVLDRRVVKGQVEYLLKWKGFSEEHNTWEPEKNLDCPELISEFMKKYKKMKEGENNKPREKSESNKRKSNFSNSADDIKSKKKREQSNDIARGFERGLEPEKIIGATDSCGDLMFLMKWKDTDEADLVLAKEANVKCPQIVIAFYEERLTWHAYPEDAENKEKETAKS

| Binder | phage ELISA signal ratio |
| --- | --- |
| QFLPTTWQDYLLYMDQ | 3.39 |
